Laboratory results published in PubChem BioAssay AID1303 (The Scripps Research Institute Molecular Screening Center, 2008).
The other results are listed elsewhere or left out. Active and inactive are the calls of the source.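 How the source made its calls: active means inhibition above the mean of solvent-only control wells plus 3 SD of those wells (cut at about 15% in these data); inactive means the rest.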

Assay: NF-kB reporter inhibitors, TNF-alpha stimulated, counter-screen for STAT1 inhibitor project, cell-based, HEK293T, luciferase luminescence (AID 1303);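 further: 0% = DMSO with TNF-alpha and 100% = MG-132 control with TNF-alpha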
Settings: TNF-alpha induced, at 5.7 µM, stronger effect = higher value

| Compound | inhibition |
| --- | --- |
| O=C(CCl)N(Cc1cccc([N+](=O)[O-])c1)c1cccc(Cl)c1 | 37.9% (active) |
| CCOC(=O)N1CCN(C(=O)CSc2nnc(-c3c[nH]c4ccccc34)n2CCOC)CC1 | 3.03% (inactive) |
| COc1ccc(C2CC(c3cccs3)=NN2c2nc(C)c(C(C)=O)s2)cc1OC (stereo not given) | 1.4% (inactive) |
| Cc1ccc(C2=Nc3c(ccc4ccccc34)C(c3ccncc3)=NN2)cc1 | 4.77% (inactive) |
| CCOC(=O)C(=CNc1cccc(C)n1)C(=O)OCC | -2.27% (inactive) |
| C[C@@H]1C[C@@H]2O[C@H]2/C=C\C=C\C(=O)Cc2c(Cl)c(O)cc(O)c2C(=O)O1 | 54.9% (active) |
| COc1ccc(C(=O)Nc2ccccc2C(=O)N/N=C/c2ccccc2OC)cc1 | 10.2% (inactive) |
| CCOC(=O)N1CCN(C(=O)C2CCN(c3ncnc4c3sc3cccc(F)c34)CC2)CC1 | 20.1% (active) |
| COC(=O)C1=CN(Cc2ccc(OC)c(OC)c2)C=C(C(=O)OC)C1c1cccs1 | -1.6% (inactive) |
| NS(=O)(=O)c1cccc(NC(=O)CSc2nc3ccccc3n2-c2ccccc2)c1 | 1.57% (inactive) |
